Assay outcomes (PubChem)
DAX1 inh-1: DAX1 (NR0B1) inhibition, primary screen; HEK293T StAR-luciferase reporter, SF-1/DAX-1 repression relief; inhibition, % at 6.8 µM; 1.1% of 370,000 active; AID 652010;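 active = inhibition above the mean over all tested compounds plus 3 SD, cut at about 3.6% in these data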;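 note: 0% = DAX-1 cells with DMSO and 100% = cells lacking DAX-1 with DMSO; higher inhibition means more luminescence from relief of DAX-1 repression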
ssDAF-12 act: activates DAF-12 receptor from parasite S. stercoralis; HEK293 ssDAF-12/GRIP1 lit1-tk-luc reporter, luminescence; % of 3 µM dafachronic acid response; AID 652126; 1% of 370,000 active; activation, % at 6.8 µM;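 active = activation above the mean over all tested compounds plus 3 SD, cut at about 0.9% in these data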;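 note: 0% = DMSO-only wells and 100% = 3 µM delta7-dafachronic acid wells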
hcDAF12 agonist: activates DAF-12 receptor from parasite H. contortus. 1.4% of 370,000 active. HEK293 hcDAF-12 lit1-tk-luc reporter, luminescence; 0% DMSO, 100% Δ7-dafachronic acid. activation, % at 6.8 µM. AID 652067;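 active = activation above the mean of all tested compounds plus 3 SD, cut at about 5.5% in these data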;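 note: 100% = response to 3 µM Δ7-dafachronic acid high control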
hgDAF12 agonist: agonists of H. glycines DAF-12 nuclear receptor; HEK293 GAL4-hgDAF12 UAS-luciferase reporter, agonist luminescence; normalized to butyrate control; activation, % at 6.8 µM; 1.8% of 370,000 active;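 active = activation above a cutoff set at the mean of all screened compounds plus 3 SD, cut at about 10% in these data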;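 note: 0% = DMSO wells and 100% = sodium butyrate wells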
SMARCA2 activ: SMARCA2 function activation, primary screen | MG213 cells, MMTV-luciferase reporter, dexamethasone, overnight | activation, % at 9.1 µM | 1% of 370,000 active; in the data active = activation above about 7.8%;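 note: 0% = vehicle wells and 100% = reference activator wells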
DAX1 inh-2: NR0B1 (DAX1) inhibition; HEK293 Gal4-DAX1 luciferase reporter, luminescence; inhibition, % at 6.75 µM; 0.99% of 340,000 active;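 active = inhibition above the mean over all tested compounds plus 3 SD, cut at about 4.2% in these data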;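 note: 0% = DAX1-transfected cells with DMSO and 100% = empty-vector control cells with DMSO; inhibition shows as a rise in luminescence from relieved DAX1 repression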
Target sequence (P51843 207-470 limits assumed): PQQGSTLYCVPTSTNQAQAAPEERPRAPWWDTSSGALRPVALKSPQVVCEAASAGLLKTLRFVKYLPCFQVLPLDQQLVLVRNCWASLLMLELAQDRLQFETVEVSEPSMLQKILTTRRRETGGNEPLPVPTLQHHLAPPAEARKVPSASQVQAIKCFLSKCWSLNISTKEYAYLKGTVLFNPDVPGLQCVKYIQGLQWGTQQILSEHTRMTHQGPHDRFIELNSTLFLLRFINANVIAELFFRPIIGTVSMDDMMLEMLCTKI
LXRb hcDAF ctr: counter-screen for hcDAF-12 agonists: agonists of human LXR-beta; shares compounds with hcDAF12 agonist; 3,400 tested, under 10 active; HEK293 Gal4-LXR tk-luc reporter, luminescence, 24 h; normalized: DMSO 0%, positive control 100%; activation, % at 6.8 µM;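 active = mean percent activation of the reporter above a cutoff set as the average over tested compounds plus their standard deviation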
hcDAF12 ag: hcDAF-12 agonism, confirmation assay | shares compounds with hcDAF12 agonist | HEK293 hcDAF-12 lit1-tk-luc reporter, luminescence; % of Δ7-dafachronic acid response | activation, % at 6.8 µM | 61% of 3,400 active | AID 743032;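 active = mean activation across triplicate tests above the threshold derived from the earlier primary screen, cut at about 5.5% in these data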;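 note: 0% = DMSO only wells and 100% = 3 µM Δ7-dafachronic acid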
Active calls of the source: *; . = no result shown. Sampled rows, rich in hits. Any-hit rate of the full collection: about 4.8%.

SMILES	DAX1 inh-1	ssDAF-12 act	hcDAF12 agonist	hgDAF12 agonist	SMARCA2 activ	DAX1 inh-2	LXRb hcDAF ctr	hcDAF12 ag
O=[N+]([O-])c1cccc(NC(=S)N2CCc3ccccc3C2)c1	1	-1	1	3	0	1	.	.
COc1ccc(-c2[nH]nc3c2C2(C(=O)N(CC(=O)O)c4ccccc42)C(C#N)=C(N)O3)cc1OC (stereo not given)	1	-1	-2	-1	0	0	.	.
O=c1cc(CSc2nnc(NC3CCCCC3)s2)nc2sccn12	0	-1	-1	-2	-4	0	.	.
O=C(N/N=C/c1ccccc1)C(O)c1ccccc1 (stereo not given)	0	0	6.7*	0	-2	0	0	5.6*
Cc1ccc(N(CC(=O)Nc2ccccc2-c2ccccc2)S(=O)(=O)c2ccccc2)c(C)c1	0	-2	6.6*	2	0	0	0	2
Cc1nn(-c2ccccc2)c(Cl)c1/C=N/NC(=O)c1cccc(S(=O)(=O)N2CCCC2)c1	1	-1	2	1	-2	-1	.	.
O=C(CC(c1ccccc1)c1ccccc1)Nc1ccc(Cl)cn1	-2	-2	-2	-4	-3	2	.	.
CCC(c1nc2ccccc2[nH]1)n1c(=O)c(-c2ccco2)nc2ccccc21 (stereo not given)	0	-1	-2	0	-2	.	.	.
C/C(=C\C(=S)Nc1ccccc1)Nc1ccccc1	0	0	9.6*	5	1	0	0	6.1*
N/C(=N\OC(=O)c1ccc(Cl)cc1[N+](=O)[O-])c1ccccn1	1	0	8.6*	12*	5	3	1	2
Nc1cc(N)cc(-c2nc3ccccc3[nH]2)c1	1	0	8.9*	2	-2	0	0	4
N/C(=N\OC(=O)C1CCCCC1)c1ccncc1	1	-1	1	1	0	0	.	.
Cc1cc(-c2ccc(F)cc2)nc2cc(C(N)=O)nn12	-1	-1	-3	1	-2	0	.	.
COc1ccccc1C(=O)NNC(=O)c1cccc(O)c1	3	2.6*	10*	7	8	1	1	15*
CCN(CC)S(=O)(=O)c1ccc(C)c(NC(=S)NNC(=O)C2CC2)c1	0	-1	2	-1	-2	0	.	.
COC(=O)C[C@H]1C[C@@H]2c3cc(NS(=O)(=O)c4ccc(OC)cc4)ccc3O[C@@H]2[C@H](CO)O1	-1	-1	-2	1	-6	4	.	.
CC(CN1C(C)CCCC1C)OC(=O)c1ccccc1Cl (stereo not given)	0	-1	-2	-2	-5	-1	.	.
COc1cc(Cc2nc3ccc(S(=O)(=O)N4CCOCC4)cc3[nH]2)cc(OC)c1OC	-1	-2	8.0*	1	0	0	0	-1
CSc1nnc(CNS(=O)(=O)c2ccc(Br)cc2)n1C	0	-1	-1	-1	-1	-1	.	.
O=c1oc2ccccc2cc1-c1nc2ccccc2o1	3	1.0*	8.8*	9	1	2	1	6.3*
N=c1oc2ccccc2cc1-c1nc(-c2ccccc2)cs1	2	1.1*	11*	7	1	2	0	3
COc1ccccc1C(=O)Nc1cc(Cl)ccc1O	0	0	9.8*	3	1	0	0	5.8*
C=CCOn1c(=O)c(-c2cc3ccccc3o2)[n+]([O-])c2ccccc21	2	1.8*	11*	12*	7.9*	2	0	5
CCc1cc(C(=O)Nc2ccc(C)cc2Br)cs1	3.7*	1.6*	9.1*	12*	6	1	1	12*
Cc1cccc2sc(NC(=O)Cn3cccc3)nc12	-1	-1	-1	2	0	-1	.	.
